Sampled rows, rich in hits. Any-hit rate of the full collection: about 4.6%.
tim23-1 inh: tim23-1 yeast growth inhibition; S. cerevisiae tim23-1 growth, BacTiter-Glo luminescence, 24 h; inhibition, % at 20 µM; 330,000 compounds, 1.3% hits; AID 463212;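 active = growth inhibition of the mutant yeast at or above 50%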;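 note: temperature-sensitive mutant grown at 25 °C; plate controls were DMSO-treated mutant yeast for no effect and medium wells lacking yeast for full effect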
SKKanGAS inh: inhibitors of SKKanGAS S. pyogenes growth in kanamycin (SK-promoter or general growth effect) | BacTiter-Glo, 6 h | inhibition, % at 7.5 µM | 300,000 compounds, 1.3% hits | AID 1662;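 active = mean replicate score, as percent of positive control median, at least 50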;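 note: strain carries kanamycin resistance gene driven by streptokinase promoter and grows in 40 µg/ml kanamycin; loss of luminescence reflects streptokinase promoter inhibition or plain growth inhibition; 0% = median of DMSO wells and 100% = positive control at its reference dose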
tim10-1 inh: growth inhibitors of tim10-1 mutant yeast | S. cerevisiae tim10-1 ts strain growth, BacTiter-Glo, 24 h | inhibition, % at 20 µM | 330,000 compounds, 2.2% hits | AID 463190;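 active = inhibition of at least 40%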;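 note: mutant grown at 25 °C; 0% = DMSO wells with yeast and 100% = wells holding no yeast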
NLRP3 yeast inh: blocks the NALP3 inflammasome reconstituted in yeast | Yeast reconstituted NLRP3/ASC/caspase-1, beta-gal luminescence, 24 h | inhibition, % at 10 µM | 330,000 compounds, 0.39% hits;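 active = inhibition of 50% or more; inactive = inhibition below 50%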;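 note: plate controls were induced DMSO wells for no effect and uninduced yeast grown without galactose for full effect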
TIM10 inh: inhibits growth of TIM10 yeast strain; S. cerevisiae TIM10 strain growth, BacTiter-Glo luminescence, 24 h; inhibition, % at 10 µM; 330,000 compounds, 1.4% hits; AID 463195;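 active = inhibition of 40% or more at the single tested concentration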;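 note: wild-type TIM10 isogenic control strain grown at permissive 25 °C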
* hit, by the source's call; . = no result shown.

SMILES	tim23-1 inh	SKKanGAS inh	tim10-1 inh	NLRP3 yeast inh	TIM10 inh
CCSc1n[nH]c2nc3c(c(=O)n12)C1(CCCC1)Cc1ccccc1-3	40.8	65.0*	33.4	-37.0	33.9
N#C/C(=N\Nc1ccc(S(=O)(=O)N2CCCCCC2)cc1)C(N)=S	7.3	113.8*	6.8	10.8	3.8
C=CCSc1nc(-c2ccccc2)c2cc(Cl)ccc2n1	12.6	56.5*	8.9	15.1	-5.5
O=C1C(Cl)=C(Nc2ccc3cn[nH]c3c2)C(=O)c2ccccc21	.	73.2*	.	.	.
O=C(NNC(=O)c1cc(-c2ccc(Cl)cc2Cl)nc2ccccc12)Nc1ccccc1	21.4	73.7*	11.5	18.8	5.4
Cc1ccc(NS(=O)(=O)c2ccc(C(=O)NCc3ccc(S(N)(=O)=O)cc3)cc2)cc1	1.1	.	-19.8	-1.9	-22.4
CN(CC(=O)Nc1ccc(F)c(F)c1F)C(=O)C1CCC1	4.7	0.3	-6.3	8.3	-9.5
CC(Oc1ccccc1)C(=O)NC1C(=O)N2C1SC(C)(C)C2C(=O)O (configuration not stated)	14.3	106.0*	6.3	4.5	-21.0
NC(=S)NNC(=O)Nc1cccc(Cl)c1	5.4	-2.0	-1.7	6.4	3.4
CCOC(=O)N1CCN(C(=O)c2ccc3c(=O)n(CCC4=CCCCC4)c(=S)[nH]c3c2)CC1	-20.4	67.4*	-1.3	24.6	11.9
CN(Cc1ccc(C(C)(C)C)cc1)C(=O)c1ccc2c(c1)OCO2	42.4	.	32.5	-36.9	24.6
CCCCNc1c(-c2ccc(SC3CCCCC3)cc2)nc2cnccn12	33.3	.	-10.0	15.4	-19.4
Cc1nn(-c2ccccc2)c(Cl)c1C1C(C#N)=C(N)OC2=C1C(=O)CCC2 (configuration not stated)	11.4	86.9*	34.0	-7.6	10.2
C#CCOCCOCCOCCNc1nc(N2CCN(C(=O)[C@H](CCCCN)n3cc([C@@H](N)CO)nn3)CC2)nc(N2CCN(C(=O)[C@H](Cc3cc4ccccc4[nH]3)n3cc([C@@H](N)CO)nn3)CC2)n1	10.7	.	1.6	24.8	6.8
O=c1c2cc(N3CCOCC3)ccc2[nH]c(=S)n1CCc1ccccc1	-6.6	83.5*	18.4	9.6	-9.7
O=C(/C=C/c1cccc([N+](=O)[O-])c1)c1ccc([N+](=O)[O-])o1	.	86.1*	.	.	.
FC(F)(F)c1cnc(-c2cnc(-c3ccccn3)nc2)c(Cl)c1	4.5	55.5*	-11.8	26.3	-3.3
CS(=O)(=O)c1ccc2nc(NC(=O)c3cccc(NS(=O)(=O)c4ccc(F)c(F)c4)c3)sc2c1	6.0	37.5	12.0	19.5	-0.7
CC1(C)S[C@@H]2[C@H](NC(=O)COc3ccccc3)C(=O)N2C1C(=O)OCc1cc2ccccc2n1S(=O)(=O)c1ccccc1 (some centres not stated)	.	77.8*	.	.	.
O=C(NCc1cccc2ccsc12)c1cccs1	10.6	.	-11.2	40.4	-12.0
O=C(COC(=O)c1ccccn1)Nc1ncc(C(F)(F)F)cc1Cl	8.7	-10.8	3.0	6.7	-1.8
CCn1c(Cn2nnc(-c3ccccc3)n2)nnc1SCC(=O)N1CCOCC1	7.8	-1.5	3.6	15.3	8.0
COC(=O)c1ccc(COC(=O)C(CCSC)NC(=O)COc2ccccc2)cc1 (configuration not stated)	29.0	-3.4	14.6	4.9	8.1
O=C(NNC(=S)NC(=O)c1ccccc1)c1ccc([N+](=O)[O-])cc1	14.4	67.3*	15.3	21.7	11.5
O=C(Nc1ccc2c(c1)OCO2)c1ccc2c(c1)OCO2	13.4	20.5	11.6	19.7	6.0
SMILES	tim23-1 inh	SKKanGAS inh	tim10-1 inh	NLRP3 yeast inh	TIM10 inh
COc1ccc(-c2c(C#N)c(N)nc3sc(C(=O)c4ccccc4)c(N)c23)cc1	.	52.9*	.	.	.
CCSC(=S)c1c(C)[nH]n(-c2ccccc2)c1=O	-10.6	57.0*	3.1	16.2	8.5
Nc1sc2c(c1C(=O)NC1CC1)CCCC2	1.5	.	-12.4	18.6	9.5
Cc1oc2cc(Br)c(O)c(Br)c2c1-c1ccccc1	.	82.9*	.	.	.
Cc1ccccc1CCN(C(=O)c1csnn1)C(C(=O)NC1CCCC1)c1ccco1 (configuration not stated)	21.2	21.9	6.4	7.9	23.9
Cc1[nH]n2c(=O)cc(C(C)C)nc2c1-c1ccccc1	-3.3	9.5	7.0	4.8	-2.5
COc1ccc(C(=O)Nc2c3c(nn2-c2ccc([N+](=O)[O-])cc2)CS(=O)(=O)C3)cc1	5.6	51.7*	12.0	18.9	-2.8
